Bioassay records as filed in PubChem.
ALR inh: human ALR oxidase inhibition via reduced H2O2; purified ALR, DTT oxidation, H2O2 HRP-luminol luminescence; inhibition, % (concentration not given with the values); 290,000 tested, 3.8% active;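 active = mean replicate inhibition above about 79%, with every replicate also reaching it, limit read from the data; inconclusive = only one of the two criteria met; inactive = mean below limit and not every replicate reaching it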
Target sequence (P55789 whole entry, looked up): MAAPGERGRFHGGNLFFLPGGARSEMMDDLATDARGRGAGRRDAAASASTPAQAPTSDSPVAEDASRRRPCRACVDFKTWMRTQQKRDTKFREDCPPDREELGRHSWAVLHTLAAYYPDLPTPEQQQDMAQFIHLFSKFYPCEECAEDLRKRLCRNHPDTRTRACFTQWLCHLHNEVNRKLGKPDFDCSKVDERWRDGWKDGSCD
Calb FLC: C. albicans growth modulation with fluconazole | C. albicans CaCi-2 (fluconazole-resistant clinical isolate) + fluconazole, Alamar Blue growth, 48 h | growth inhibition, % (no concentration beside the values) | 300,000 tested, 0.57% active;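 active = growth inhibition above about 58% in most replicates, limit read from the data, passing the limit was not always enough; inconclusive = exactly half the replicates above a set limit; inactive = most replicates below a set limit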;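 also: all wells also contain fluconazole at 8 µg/ml as a sub-toxic cotreatment; 0% = median of DMSO wells and 100% = median of geldanamycin control wells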
CSC inhib: blocks cancer stem cells | cancer stem cell-like cells viability, luminescence | inhibition, % at 7.5 µM | 300,000 tested, 1.1% active | AID 2717; in the data active = inhibition above about 75%; inconclusive = no clear call, values can overlap the other calls; tested in HMLE shEcad cells
PP1 counter: counter-screen for PP5 inhibitors: inhibitors of human PP1-alpha | purified PP1alpha, OMFP fluorescence | inhibition, % at 6.7 µM | 320,000 tested, 0.9% active;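 active = inhibition above the mean inhibition of all tested compounds plus 3 SD, computed separately for each screening campaign, cut at about 15% in these data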
Target sequence (P62136 whole entry, looked up): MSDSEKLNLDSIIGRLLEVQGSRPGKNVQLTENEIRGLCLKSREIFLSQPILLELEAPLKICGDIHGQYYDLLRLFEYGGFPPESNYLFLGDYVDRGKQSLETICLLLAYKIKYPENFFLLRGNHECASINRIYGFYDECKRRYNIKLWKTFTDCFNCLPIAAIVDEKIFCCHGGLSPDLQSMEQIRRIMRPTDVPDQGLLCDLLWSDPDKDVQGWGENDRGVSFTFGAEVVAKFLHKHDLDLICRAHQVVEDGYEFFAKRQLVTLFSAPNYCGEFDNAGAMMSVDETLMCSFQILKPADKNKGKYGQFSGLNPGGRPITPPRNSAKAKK
PP5 primary: inhibitors of human protein phosphatase 5 (PP5). AID 1987. 320,000 tested, 0.18% active. P53041. inhibition, % at 6.7 µM. purified PP5c, OMFP substrate fluorescence;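 active = inhibition above the campaign's mean inhibition across all tested compounds plus 3 SD, cut at about 9.5% in these data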;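 also: 0% = DMSO only and 100% = 100 µM cantharidin control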
Starred values were filed as active, the others as inactive. In the library only some 5.4% were active in any assay of this set; here they are far more common.

How did Nc1ccc(-c2nc3ncccc3o2)c(O)c1 do in these assays?
Calb FLC: 4; PP1 counter: 0; PP5 primary: -1

How did O=C(NNC(=S)Nc1ccccc1)c1ccc2ncccc2c1 do in these assays?
ALR inh: 78*; Calb FLC: 26; CSC inhib: -4; PP1 counter: 2; PP5 primary: -2

What do the screens show for `O=C(c1ccccc1)N1CCN(c2ccc(Cl)cc2)CC1`?
ALR inh: 66; Calb FLC: -2; CSC inhib: -6; PP1 counter: -3; PP5 primary: 3

What do the screens show for `CC1(C(=O)N2CCN(c3ccc([N+](=O)[O-])cc3)CC2)CC1(Cl)Cl` (stereo not drawn)?
ALR inh: 13; Calb FLC: 11; CSC inhib: 21; PP1 counter: 6; PP5 primary: 1

How did Cn1c(CO)cnc1SCc1ccc(Cl)cc1 do in these assays?
ALR inh: -4; Calb FLC: 0; CSC inhib: -21; PP1 counter: 4; PP5 primary: 0

Results for COc1cc(Nc2c3c(nc4ccccc24)CCCC3)cc(OC)c1OC ?
ALR inh: 98*; Calb FLC: 3; CSC inhib: -4; PP1 counter: 0; PP5 primary: 0

Results for COc1ccc(C2Nc3ccccc3C(=O)N2O)cc1OC (stereo not drawn) ?
ALR inh: -10; Calb FLC: 97*; CSC inhib: -8; PP1 counter: -1; PP5 primary: -1

Results for COc1ccc(N2CCN(CC(O)c3c[nH]c4ccc(OC)cc34)CC2C)cc1 (stereo not drawn) ?
ALR inh: 100*; Calb FLC: -6; CSC inhib: -4; PP1 counter: -5; PP5 primary: 1

What do the screens show for `CC(=O)C1=C(c2ccccc2)NC(=O)NC1c1ccc2c(c1)OCO2` (stereo not drawn)?
ALR inh: -11; Calb FLC: -2; PP1 counter: -1; PP5 primary: -1

What do the screens show for `O=C(COc1ccccc1Br)NC1CCCC1`?
Calb FLC: 2; CSC inhib: 17; PP1 counter: 0; PP5 primary: 2

Results for Cc1ccc(OCC(=O)N(C)CC(=O)Nc2ccc(Cl)c(C(F)(F)F)c2)c([N+](=O)[O-])n1 ?
ALR inh: -3; CSC inhib: -7; PP1 counter: 1; PP5 primary: 3

How did O=C(c1ccccc1)c1nn(-c2ccccc2)c2nnc(Cc3ccccc3)c(=O)n12 do in these assays?
ALR inh: -5; Calb FLC: inconclusive; CSC inhib: -9; PP1 counter: 12; PP5 primary: 2

How did CCn1c(SCC(=O)Nc2cc(C)on2)nc2c(c1=O)SC(C)C2 (stereo not drawn) do in these assays?
ALR inh: -35; Calb FLC: -7; CSC inhib: -7; PP1 counter: 0; PP5 primary: 4

How did O=C(Nc1ccccc1N1CCOCC1)c1ccc2c(c1)OCCO2 do in these assays?
ALR inh: 0; Calb FLC: 25; CSC inhib: -10; PP1 counter: -3; PP5 primary: 3

What do the screens show for `COc1ccc(C(=O)NC(=S)Nc2ccccc2N2CCCCC2)cc1[N+](=O)[O-]`?
ALR inh: -4; Calb FLC: -26; CSC inhib: 101*; PP1 counter: 1; PP5 primary: -2

How did CC(C)CCN1CCN(C2CCN(c3ccccc3)CC2)CC1CCO (stereo not drawn) do in these assays?
ALR inh: 98*; Calb FLC: -10; CSC inhib: 41; PP1 counter: -4; PP5 primary: -2

Results for O=C(/C=C\Nc1ccc2c(c1)OCO2)c1cccs1 ?
ALR inh: 96*; Calb FLC: -9; CSC inhib: 4; PP1 counter: -2; PP5 primary: 0

Results for COc1cccc2[nH]c(C(=O)NCC3CCCO3)cc12 (stereo not drawn) ?
ALR inh: -30; Calb FLC: -9; CSC inhib: -3; PP1 counter: -4; PP5 primary: 2

How did O=C(CSCc1ccccc1)N1CCN(c2ccccc2)CC1 do in these assays?
ALR inh: 98*; Calb FLC: -4; CSC inhib: 0; PP1 counter: -2; PP5 primary: 3

What do the screens show for `COc1cccc(N2CCN(C(=O)c3ccc(CS(=O)c4ccccc4C)o3)CC2)c1` (stereo not drawn)?
ALR inh: 91*; Calb FLC: 16; CSC inhib: 54; PP1 counter: 0; PP5 primary: 0

What do the screens show for `CCC(=O)c1cc(F)c(N2CCN(C(=O)c3ccco3)CC2)cc1C`?
ALR inh: -2; Calb FLC: 0; CSC inhib: 2; PP1 counter: -3; PP5 primary: -3

Results for CCOC(=O)c1c(CSc2ccccc2)n(C)c2cc(Br)c(O)c(CN(C)C)c12 ?
ALR inh: 84*; Calb FLC: -10; CSC inhib: 9; PP1 counter: -4; PP5 primary: 2

What do the screens show for `N#Cc1c(=O)c2nc(NCc3ccccc3)ncc2n2ccccc12`?
ALR inh: -93; Calb FLC: 11; CSC inhib: -7; PP1 counter: 2; PP5 primary: 1

What do the screens show for `Cc1cc(N/N=C/c2ccco2)c2ccccc2n1`?
ALR inh: 77*; Calb FLC: -7; CSC inhib: -8; PP1 counter: -2; PP5 primary: 2

Results for O=C(CSc1nnc(SCc2ccccc2Cl)s1)N/N=C/c1ccc(C(=O)O)cc1 ?
ALR inh: 7; Calb FLC: -2; CSC inhib: 14; PP1 counter: 7; PP5 primary: 4

How did Cc1cccc(N2CCC(N=CN(C)C)=N2)c1 do in these assays?
ALR inh: 99*; Calb FLC: 5; CSC inhib: -7; PP1 counter: 3; PP5 primary: 3

What do the screens show for `COc1ccc(-c2n[nH]c(=S)n2-c2ccc(C)cc2)cc1OC`?
ALR inh: 89*; Calb FLC: 6; CSC inhib: -8; PP1 counter: -1; PP5 primary: -1

How did O=C(O)C1=NN(c2ccccc2)C(=O)CC1 do in these assays?
ALR inh: -4; Calb FLC: -8; CSC inhib: -18; PP1 counter: 10; PP5 primary: 3

How did O=C(Nc1ccc2[nH]c(=S)sc2c1)c1ccccc1 do in these assays?
ALR inh: 99*; Calb FLC: -10; CSC inhib: 6; PP1 counter: -5; PP5 primary: 0

Results for CC1CCC(C(C)C)C(OCC(O)CN2CCCC(C)C2)C1 (stereo not drawn) ?
ALR inh: -41; Calb FLC: -41; CSC inhib: 35; PP1 counter: -5; PP5 primary: 0

How did COc1cccc(NC(=O)c2ccccc2-c2ccccc2C(=O)O)c1 do in these assays?
ALR inh: -6; Calb FLC: -3; CSC inhib: -2; PP1 counter: 1; PP5 primary: 3

How did CCn1c(C)nc2cc(C(=O)N/N=C/c3ccc(O)cc3)ccc21 do in these assays?
ALR inh: 99*; Calb FLC: -3; CSC inhib: -24; PP1 counter: 1; PP5 primary: -1
